Measured values published in PubChem BioAssay (NCI).
Compounds without any hit were thinned out: in the full panel of roughly 83,000, 20% have a hit.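 Results are percent growth after 48 hours of single-concentration exposure. 100 means growth as in untreated cells, lower positive values show inhibition; negative values down to -100 show cell death.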 Values without a mark were called inactive. Activity calls are given as the source filed them. Rule for the calls: active = growth percent below 10; inactive = the rest.

Legend:
Test in all cases: NCI-60 one-dose screen, 48 h (100 = growth as untreated, 0 = no growth, -100 = all killed)
Settings in all cases: 10 µM unless noted
SK-MEL-2 melanoma = test system: SK-MEL-2 melanoma
EKVX NSCLC = test system: EKVX NSCLC
SN12C renal = test system: SN12C renal
UO-31 renal = test system: UO-31 renal
TK-10 renal = test system: TK-10 renal
ACHN renal = test system: ACHN renal
CAKI-1 renal = test system: CAKI-1 renal
A498 renal = test system: A498 renal
CCRF-CEM leukemia = test system: CCRF-CEM leukemia
MOLT-4 leukemia = test system: MOLT-4 leukemia

| SMILES | growth (SK-MEL-2 melanoma) | growth (EKVX NSCLC) | growth (SN12C renal) | growth (UO-31 renal) | growth (TK-10 renal) | growth (ACHN renal) | growth (CAKI-1 renal) | growth (A498 renal) | growth (CCRF-CEM leukemia) | growth (MOLT-4 leukemia) |
| --- | --- | --- | --- | --- | --- | --- | --- | --- | --- | --- |
| COc1cc(-c2nc3sccn3c2-c2ccnc(NCCNS(=O)(=O)c3ccccc3)n2)ccc1F | 54.2% | 61.5% | 46.4% | 16.1% | 57% | 41.1% | 26.9% | 48.9% | 30.9% | 24.7% |
| COc1c(C(=O)Nc2ccc(C)c(Br)c2)ccc2ccccc12 | 102% | 66.3% | 96.8% | 85.5% | 103% | 104% | 71.9% | 91.2% | 91.3% | 73.7% |
| O=C(Nc1cccc(-c2ccc(N3CCOCC3)nn2)c1)Nc1cccc(C(F)(F)F)c1 | 70% | 63.7% | 66.6% | 74.9% | 70.6% | 65.7% | 87.9% | 80.3% | 26% | 22.9% |
| O=C1NC2(Nc3ccccc31)C(=O)Nc1c(Cl)cc(Cl)cc12 (stereo not given) | 119% | 98.8% | 106% | 78.5% | 206% | 107% | 85.1% | 106% | 103% | 93% |
| COc1cc2c(cc1OCCCN1CCN(CCCOc3cc4c(cc3OC)C(=O)N3CCC[C@H]3C=N4)CC1)C=CC(C)(C)O2 | -77% (active) | -100% (active) | -65.7% (active) | -58.8% (active) | -83.6% (active) | 4.25% (active) | -71% (active) | -100% (active) | -48.6% (active) | -12.8% (active) |
| CCn1cc(C(=O)O)c(=O)c2cc(F)c(N3CCN(CC(=O)Nc4ccc(S(=O)(=O)Nc5nccc(C)n5)cc4)C(C)C3)c(F)c21 (stereo not given) | 119% | 111% | 98% | 83.3% | 129% | 102% | 88.6% | 111% | 102% | 123% |
| COC(=O)[C@]12CCC(C)(C)C[C@H]1[C@H]1/C(=N/OCCc3nn[nH]n3)C[C@@H]3[C@@]4(C)CC[C@H](OC(C)=O)C(C)(C)[C@@H]4CC[C@@]3(C)[C@]1(C)CC2 | 58.8% | 35.6% | 39% | 15.5% | 55.6% | 32.8% | 39.8% | -19% (active) | 33.5% | 27.6% |
| COc1ccc(-c2noc(C(=O)O)c2-c2cc(OC)c(OC)c(OC)c2)cc1 | 13.8% | 44.1% | 38.4% | 38.8% | 46.4% | 34.7% | 22.6% | 31.6% | 7.85% (active) | 25.7% |
| N#CC(C#N)N=Nc1ccc(Br)cc1 | 82.1% | 55.9% | 21.3% | 2.16% (active) | 36.5% | 16.6% | 6.33% (active) | 100% | 9.65% (active) | 31.8% |
| CCOC(=O)c1nn(-c2ccc(S(N)(=O)=O)cc2)c2nc(C)cc(=O)n12 | 109% | 104% | 96.7% | 86.1% | 94.7% | 108% | 90.8% | 88.3% | 105% | 119% |
| CC(C)=CCCC(C)c1ccc(C)c2c1OCN(CCCCCO)C2 (stereo not given) | 92.7% | 102% | 78.6% | 57% | 73.7% | 94.1% | 78.1% | 75.3% | 96% | 66.5% |
| CN(/C(N)=N/N=C/c1c2ccccc2cc2ccccc12)C1CCCCC1 | 85.8% | 50.5% | 54.7% | 33.5% | 59.3% | 52.7% | 46.5% | 50.3% | 29.1% | 14.2% |
| NC(Cc1ccc(O)c([N+](=O)[O-])c1)C(=O)O (stereo not given) | 109% | 111% | 95.7% | 88.2% | 94.4% | 99.2% | 93.9% | 105% | 88.7% | 96% |
